According to ChEMBL document CHEMBL1201862, “PubChem BioAssay data set” (2004):
Among all 400,000 compounds or so, about 2,100 (0.53%) were called active. Not shown: some 14% with an inconclusive outcome. How the calls were made is not given here. For the sample, actives were picked, then their nearest neighbours and some compounds at random.

These molecules were tested against Ataxin-2 (Homo sapiens) (UniProt Q99700) (assay: qHTS for Inhibitors of ATXN expression.).
Type: functional

Chain of Ataxin-2 (Homo sapiens) (Q99700 whole entry): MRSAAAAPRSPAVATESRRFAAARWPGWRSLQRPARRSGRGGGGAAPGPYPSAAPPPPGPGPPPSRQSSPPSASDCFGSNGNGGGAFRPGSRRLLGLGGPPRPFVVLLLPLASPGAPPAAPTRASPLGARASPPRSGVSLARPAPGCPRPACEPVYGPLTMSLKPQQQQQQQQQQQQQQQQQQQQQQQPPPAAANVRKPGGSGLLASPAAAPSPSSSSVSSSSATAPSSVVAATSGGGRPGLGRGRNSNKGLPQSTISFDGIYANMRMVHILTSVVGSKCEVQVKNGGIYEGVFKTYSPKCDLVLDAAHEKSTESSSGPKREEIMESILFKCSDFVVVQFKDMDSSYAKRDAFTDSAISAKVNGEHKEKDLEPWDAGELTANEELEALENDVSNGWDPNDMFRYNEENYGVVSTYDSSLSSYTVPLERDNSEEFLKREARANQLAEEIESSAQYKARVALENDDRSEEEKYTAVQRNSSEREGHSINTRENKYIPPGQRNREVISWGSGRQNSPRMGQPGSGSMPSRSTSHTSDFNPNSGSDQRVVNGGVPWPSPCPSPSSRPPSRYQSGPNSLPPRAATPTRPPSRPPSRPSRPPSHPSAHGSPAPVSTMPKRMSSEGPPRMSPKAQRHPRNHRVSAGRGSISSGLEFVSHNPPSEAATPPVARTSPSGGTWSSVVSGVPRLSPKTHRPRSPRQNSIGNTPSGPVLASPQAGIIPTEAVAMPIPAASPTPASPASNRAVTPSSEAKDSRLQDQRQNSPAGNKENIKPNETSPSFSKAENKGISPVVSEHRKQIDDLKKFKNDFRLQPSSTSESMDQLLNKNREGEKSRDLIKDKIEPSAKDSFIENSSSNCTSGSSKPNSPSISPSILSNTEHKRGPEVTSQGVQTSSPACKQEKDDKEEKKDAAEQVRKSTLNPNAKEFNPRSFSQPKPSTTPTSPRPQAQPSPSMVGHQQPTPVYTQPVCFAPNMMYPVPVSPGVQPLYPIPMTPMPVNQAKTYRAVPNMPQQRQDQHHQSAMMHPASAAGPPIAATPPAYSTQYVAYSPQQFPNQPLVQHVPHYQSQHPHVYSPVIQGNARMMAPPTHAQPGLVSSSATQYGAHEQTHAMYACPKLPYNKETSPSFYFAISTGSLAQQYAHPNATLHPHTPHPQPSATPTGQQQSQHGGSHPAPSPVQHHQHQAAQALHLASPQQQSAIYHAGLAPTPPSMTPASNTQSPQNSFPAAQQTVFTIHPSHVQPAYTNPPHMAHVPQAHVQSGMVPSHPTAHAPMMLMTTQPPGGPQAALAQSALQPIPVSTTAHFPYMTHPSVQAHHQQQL

SMILES	Potency
CCOC(=O)c1c(C)[nH]c(C(=O)COC(=O)CCNS(=O)(=O)c2ccc(NC(C)=O)cc2)c1C	inactive
COCCCn1c(=N)c(C(=O)NCC2CCCO2)cc2c(=O)n3cc(C)ccc3nc21 (stereo unspecified)	inactive
CCN1CCN(C(CC(C)C)c2nnnn2CS(=O)(=O)c2ccc(C)cc2)CC1 (stereo unspecified)	inactive
CN1CCCN(C(=O)/C=C/c2ccc(Cl)cc2Cl)CC1	inactive
COc1ccc(C(CNC(=O)COc2c(C)cc(C)cc2C)N2CCOCC2)cc1 (stereo unspecified)	inactive
Cc1ccc(Cl)cc1N1CCN(C(=O)Cc2csc(Nc3nc(S)nc4ccccc34)n2)CC1	inactive
Cc1cccn2c(=O)c3cc(C(=O)N4CCCCC4)sc3nc12	inactive
Cc1nnc(N2CCCC(C(=O)Nc3cc(F)ccc3F)C2)c2nn(-c3ccccc3)c(C)c12 (stereo unspecified)	35.5 µM (active)
Cc1c(CN2CCCC(C(=O)Nc3cccc(-n4cccn4)c3)C2)cnn1C (stereo unspecified)	inactive
CC(C)C[C@H](N)c1nnc(S(=O)(=O)Cc2cccc(F)c2)o1	39.8 µM (active)
COc1cc(/C=C/C(=O)Nc2ccc(S(=O)(=O)Nc3onc(C)c3C)cc2)cc(OC)c1OC	inactive
O=C1OCCN1C(=O)[C@H]1[C@H](c2ccccc2)C(c2cccc(Cl)c2)=NN1c1ccccc1	inactive
CCOC(=O)/C(=C\C=C1/Sc2cc(OCC)c(OCC)cc2N1CC)C(C)=O	inactive
CCOC(=O)c1c(N)n(C2CC(C)(C)NC(C)(C)C2)c2nc3ccccc3nc12	inactive
N#C/C(=N\Nc1ccc(Cl)c(Cl)c1)C(=O)C1CC1	25.1 µM (active)
COc1ccc(OC)c2sc(NC(=O)c3ccc(Cl)s3)nc12	inactive
O=C(NN/C=C1/C(=O)N(c2ccc(Cl)cn2)C(=O)c2ccccc21)C1CC1	inactive
Nc1cccc2c1C(=O)N(Cc1cccc(Cl)c1)C2=O	inactive
CC(=O)Oc1ccc(OC(C)=O)c(SCCCCCCl)c1	inactive
CCc1ccccc1-n1c(N)c(C(=O)OC)c2nc3ccccc3nc21	inactive
C[C@@H]1C(c2cccc(Cl)c2)=NN(c2ccc(Br)cc2)[C@H]1C(=O)N1CCOC1=O	inactive
CC(=O)Nc1ccc(NC(=O)/C=C/c2ccc3c(c2)OCO3)cc1	inactive

SMILES	Potency
O=C(NC(c1ccccc1)c1ccsc1)C1CCN(CCOc2ccc(Cl)cc2Cl)CC1 (stereo unspecified)	39.8 µM (active)
COc1cc(C=C2C(=O)C=CC2=O)ccc1O	14.1 µM (active)
O=C(NCCCn1ccnc1)c1ccc(-c2ccccc2)cc1	inactive
CN(C)CCCN(C(=O)CCOc1ccccc1)c1nc2c(F)cccc2s1	22.4 µM (active)
COc1ccc(CN2COc3ccc4c(C)cc(=O)oc4c3C2)cc1	inactive
O=C(N/N=C/c1sc(N2CCOCC2)nc1-c1ccccc1)c1ccc(O)cc1	inactive
COCc1c(C(=O)N2CCC(N3CCCCC3)CC2)cnn1-c1ncc(C)c(-c2cccs2)n1	inactive
Sc1nnc(-c2cc3c(s2)-c2ccccc2CC3)o1	inactive
CN1CCN(c2ccc(-c3cc(NC=O)c4ncc(-c5ccc(F)c(Cl)c5)n4c3)cc2)CC1	inactive
Cc1c(NC(=O)COC(=O)/C=C/c2cccc(F)c2)c(=O)n(-c2ccccc2)n1C	inactive
O=C1c2ccc(Cl)cc2S(=O)(=O)c2cccc(C(=O)N3CCC(Cc4ccccc4)CC3)c21	31.6 µM (active)
Cc1csc(SCC(=O)Nc2ccccc2[N+](=O)[O-])n1	inactive
CC(=O)NCc1ccc(C(=O)CCl)s1	16.8 µM (active)
Cc1ccc(S(=O)(=O)Nc2ccccc2/C=N/c2nc3ccccc3n2C)cc1	inactive
COCc1cc(C)nc2sc(C(=O)Nc3nccs3)c(N)c12	inactive
CN(C)CC(C(=O)c1ccccc1)c1ccccc1 (stereo unspecified)	20 µM (active)
COc1cc(C(=O)OC(C)C(=O)NC(=O)NC2CCCCC2)ccc1OC(F)F (stereo unspecified)	inactive
CN(C)CCN/C=C1/C(=O)N(Cc2ccccc2)C(=O)c2ccccc21	inactive
Cc1nnc2ccc(-c3ccc(NC(=O)c4ccco4)cc3)nn12	inactive
CC(C)=CCC/C(C)=C/CNC(=O)C[C@H]1C[C@H](C(=O)N2CCOCC2)[C@@]2(CCC3CCCC3)c3[nH]c4cc(CCC(=O)N(C)C)ccc4c3CCN2C1=O	35.5 µM (active)
Cc1c(CCC(=O)NCCCN2CCCC2=O)c(=O)oc2cc(O)ccc12	inactive
CCCOc1ccc(C(=O)c2ccccc2C(=O)OC2CCOC2=O)cc1OCCC (stereo unspecified)	39.8 µM (active)

SMILES	Potency
COCCN=C(S)NCCCNc1nc2cc3c(cc2cc1C#N)OCO3	inactive
Cc1ccnc(NC(=O)c2cc3c(=O)oc4ccc(C)cc4c3s2)c1	20 µM (active)
Cc1cc(-c2nc3cccnc3s2)ccc1NS(=O)(=O)c1ccc2c(c1)OCCO2	inactive
CCCn1/c(=N\C(=O)c2c(-c3c(F)cccc3Cl)noc2C)c(C(=O)OCC)cc2c(=O)n3ccccc3nc21	inactive
O=C(COC(=O)c1cc(O)nc2ccccc12)NCc1ccc(Cl)cc1	inactive
CN(C)c1ccc(/C=N/N=C2/SC(CC(=O)O)C(=O)N2c2ccc(O)cc2)cc1 (stereo unspecified)	inactive
CCCc1nc2ccc(C(=O)OC)cn2c1Cc1ccccc1C(F)(F)F	39.8 µM (active)
COc1ccc(Nc2ccc3c(c2)=NC2(CCCCC2)[N+]=3[O-])cc1	20 µM (active)
O=c1c2ccccc2sn1-c1ccc(Cl)cc1Cl	35.5 µM (active)
CNc1nc(N)c([N+](=O)[O-])c(NCC2CCCO2)n1 (stereo unspecified)	inactive
C=CCC[C@@H](Cc1ccc(F)cc1)C(=O)OC[C@@H](C)NC(=O)[C@H](CC=C)CC(=O)N(CCO)Cc1ccccc1	39.8 µM (active)
CCCNC(=O)c1nnsc1[S+]([O-])c1ccc(Cl)cc1 (stereo unspecified)	6.7 µM (active)
CC1CCc2nc(/C(C#N)=C/c3ccncc3)sc2C1 (stereo unspecified)	inactive
COC(=O)c1ccc(NS(=O)(=O)c2ccc3c(c2)n(C)c(=O)n3C)cc1	inactive
O=S(=O)(O)c1cccc2cccc(Nc3ccccc3)c12	inactive
CC12CCC(C1)C(C)(C)C2NS(=O)(=O)c1ccc(F)cc1 (stereo unspecified)	inactive
C=C1C(=O)OC2C1CCC(C)=CCCC1(C)OC21 (stereo unspecified)	22.4 µM (active)
CN(C(=O)CN1C(=O)c2cccc(N)c2C1=O)C1CCCCC1	inactive
Cc1ccc(-c2nnc(NC3CCCCC3)c3ccccc23)cc1S(=O)(=O)N1CCN(C)CC1	11.2 µM (active)
COc1ccc(C(=O)c2[nH]c(N)c(C(=O)NCCc3c[nH]c4ccccc34)c2-c2ccccc2Br)cc1	31.6 µM (active)
CC1CSc2n1c(-c1ccccc1)c[n+]2-c1cccc(C(F)(F)F)c1 (stereo unspecified)	inactive
COc1ccc(-c2[nH]ncc2CNC(C)c2cn(C)nc2C)c(F)c1 (stereo unspecified)	inactive

SMILES	Potency
Cc1nc2c(OCc3ccc(OC(F)F)cc3)cccn2c1N(C)C(=O)CCC1CCCC1	39.8 µM (active)
COc1cc(/C=N/Nc2nc(-c3ccc(S(=O)(=O)N(C)C)cc3)cs2)ccc1O	35.5 µM (active)
N#Cc1c2ccc(O)cc2n2ccccc12	inactive
COc1cccc(-c2cnc3c(NC=O)cc(-c4ccc(N(C)C)cc4)cn23)c1	inactive
COCc1cc(C)nc(SCC(=O)Oc2ccc(Cl)cc2)c1C#N	inactive
Cc1c(Cl)cccc1NC(=O)C1CCCN(C(=O)c2cnn(-c3ccccc3)c2-n2cccc2)C1 (stereo unspecified)	39.8 µM (active)
Nc1c(C(=O)Nc2ccc(Cl)cc2F)sc2nc(-c3cccs3)ccc12	inactive
O=C1CN2CCC1C/C2=C\c1ccnc2c(Cl)cccc12 (stereo unspecified)	inactive
Cc1cc(C(=O)Nc2ccc(Cl)c(S(=O)(=O)N3CCOCC3)c2)c2ccccc2n1	inactive
CC(=O)N1CCC(=NNc2ncc(C(F)(F)F)cc2Cl)CC1	inactive
COCCNc1nc(NCCOc2ccccc2)c2sc(-c3ccccc3)cc2n1	25.1 µM (active)
Cc1ccc(C(=O)c2oc3ccccc3c2NC(=O)c2cc(-c3ccccc3O)[nH]n2)cc1	inactive
COc1ccc(OC)c2cc3ccccc3cc12	17.8 µM (active)
C=CCCCCCCCCC(=O)NNC1CC(=O)N(c2ccccc2)C1=O (stereo unspecified)	inactive
O=C(O)c1ccc(CN2C(=O)c3cccc4c([N+](=O)[O-])ccc(c34)C2=O)cc1	inactive
COc1ccc(CCNS(=O)(=O)c2ccc3c(c2)CCCC3)cc1OC	inactive
COC(=O)c1ccc(COc2ccccc2OC)o1	inactive
COc1cc(C)c(/C=C(\C#N)C(=O)Nc2ccc(C)cc2)cc1C(C)C	inactive
O=S(=O)(c1ccc(Cl)cc1)N(Cc1cccnc1)Cc1cc2ccccc2nc1O	25.1 µM (active)
Cc1cccc(C)c1OCCn1c(C2CC(=O)N(Cc3ccc(F)cc3)C2)nc2ccccc21 (stereo unspecified)	39.8 µM (active)
CCN(CC)c1ccc2c(C)cc(=O)oc2c1	inactive
OC1(c2ccc(F)cc2)CCN(Cc2cccnc2)CC1	inactive

SMILES	Potency
O=C(N[C@@H](Cc1ccccc1)C(=O)OCc1ccccc1)c1[nH]cnc1C(=O)N1CCN(c2ccccc2)CC1	22.4 µM (active)
COc1ccc(C2CC(c3cccs3)=NN2c2ccc(F)cc2)cc1OC (stereo unspecified)	inactive
CCN=C(S)N(CCc1c(C)[nH]c2ccc(C)cc12)Cc1cccnc1	inactive
Cc1cc(=O)oc2cc(NS(=O)(=O)c3ccccc3)ccc12	inactive
Cc1cc(C(=O)NCCN2CCOCC2)c2ccccc2n1	inactive
Cc1ccc(C2C=C(c3ccccc3)Nc3nc(N4C(=O)CCC4=O)nn32)cc1 (stereo unspecified)	inactive
NC(=O)c1nsc(C(=O)N(c2ccccc2F)C(C(=O)NCc2ccccc2)c2ccc(O)cc2)c1N (stereo unspecified)	inactive
CCCn1c(SCC(=O)NCCCN2CCCC2=O)nc2ccccc2c1=O	inactive
CCN(CC)c1ccc(/C=C2\CCC(/C=N/NC(=O)c3ccc(=O)n(C)c3)=C2N2CCOCC2)cc1	inactive
CCN(CC)C(=O)c1ccc2c3c(cccc13)C(=O)N(CCc1ccc(OC)c(OC)c1)C2=O	28.2 µM (active)
O=C(CSc1nc2ccccc2n1Cc1ccc(Cl)cc1)N/N=C/c1ccc(C(=O)O)cc1	inactive
Cc1ccccc1/C=C/c1cc[n+](C)cc1	inactive
COc1ccc(OC)c(NC(=O)c2c(NCc3ccc(OC)c(OC)c3)sc3c2CCC3)c1	39.8 µM (active)
NC(Cc1ccc(C(F)(F)F)cc1)c1csc(NC(=O)Nc2ccccc2)n1 (stereo unspecified)	35.5 µM (active)
FC(F)Sc1ccc(NC(=S)N2CCN(c3ccccn3)CC2)cc1	inactive
O=C(OCC(=O)N1CCCC1)c1c[nH]c2ccccc12	inactive
COc1cccc(-c2ccc3c(N)c(C(=O)Nc4ccc(Cl)cc4F)sc3n2)c1	inactive
COc1ccc2nc(N3CCCCC3)c(C#N)cc2c1	inactive
